Measurements as given in PubChem BioAssay (Tox21).
Inconclusive results are not listed. The source made the active and inactive calls. Unless noted, the call rests on the fitted dose curve; in most records, active means well fitted curve in the direction sought with a large enough effect in the repeat runs; inconclusive means weak or mixed curves; inactive means no such curve, though single readings can be large; an effect the other way counts as inactive or inconclusive.

Experiment: qHTS assay to identify small molecule antagonists of the TGF-beta/Smad signaling pathway - cell viability counter screen (AID 1346824); further: nearly all actives have a fitted effect of over 50% in size
Details: SBE-bla HEK293T viability, CellTiter-Glo luminescence; series mostly up to 76.8 µM; viability change, negative = cytotoxic: at the top concentration
Summary of the method: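 SBE-bla HEK 293T cells, incubated overnight, then compound plus 0.25 ng/mL TGF-beta1 (stock added) for 5 hr at 37 C. Viability was read in the same wells by CellTiter-Glo luminescence after 30 min at room temperature.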
On the % scale 0 is the no-effect control and ±100 the full control effect.

SMILES	Potency	viability change, negative = cytotoxic
CC(=O)C1=C(C)[C@@H]2C[C@@]3(C1)[C@H](C)CC[C@H]3C2(C)C	inactive	
O=C(O)CP(=O)(O)O		-0.744% [at 35.3 µM] (inactive)
COC(=O)/C=C/c1ccccc1	inactive	
CC(C)(O)CCC(C)(C)O		-3.12% (inactive)
COC(=O)c1cccc(C(=O)OC)c1	inactive	
CCCCN(CCO)CCCC		-18.2% (inactive)
O=C1NCC2(CCN(CCc3ccccc3)CC2)O1		-2.2% [at 35.3 µM] (inactive)
CC(=O)Nc1ccc(C(=O)CCl)cc1		-3.78% (inactive)
O=C(O)CCc1ccccc1		-8.51% (inactive)
CC(C)(C)c1cc(C(C)(C)C)c(O)c(C(C)(C)C)c1	inactive	
C1COC(NC(C2CC2)C2CC2)=N1		0.324% [at 35.3 µM] (inactive)
CCCNC(C)C(=O)Nc1ccccc1C (stereo not given)		1.66% [at 35.3 µM] (inactive)
Cc1ccnc2c1NC(=O)c1cccnc1N2C1CC1	inactive	
Cc1scc2c1N(C(=O)CN1CCN(C)CC1)c1ccccc1NC2=O		7.53% [at 35.3 µM] (inactive)
NNCCc1ccccc1	inactive	
Nc1ccc(O)cc1	inactive	
CCC(C)(Oc1ccc(C2(c3ccc(OC(C)(CC)C(=O)O)cc3)CCCCC2)cc1)C(=O)O (stereo not given)		-1.59% [at 35.3 µM] (inactive)
C=CC(=O)OCCCCCCOC(=O)C=C		23.5% (inactive)
COc1nc(C)nc(Cl)c1NC1=NCCN1		-3.35% [at 35.3 µM] (inactive)

SMILES	Potency	viability change, negative = cytotoxic
CC(C)(C)c1ccccc1		-0.443% (inactive)
CCCCOCCOC(=O)c1ccccc1C(=O)OCCOCCCC		-12.5% (inactive)
Cc1cc(C(C)(C)C)c(O)c(C(C)(C)C)c1	inactive	
CCCCC/C=C/CC1CC(=O)OC1=O (stereo not given)		5.29% (inactive)
NC(Cc1ccc(Cl)cc1)C(=O)O (stereo not given)		4.44% [at 0.29 µM] (inactive)
Nc1nc2ccccc2[nH]1	inactive	
CCC(CO)(CO)COCC(CC)(CO)CO		-1.27% (inactive)
CCOc1ccccc1C(N)=O	inactive	
Cc1cccc2n[nH]nc12	inactive	
CCCC(=O)c1ccccc1		9.39% (inactive)
CC[C@@H](N)CO		-5.04% (inactive)
c1ccc2c(c1)CCCC2C1=NCCN1 (stereo not given)		2.72% [at 35.3 µM] (inactive)
CC(=O)OCC1=C(C(=O)O)N2C(=O)[C@@H](NC(=O)Cc3cccs3)[C@H]2SC1		-14.1% [at 35.3 µM] (inactive)
NC(N)=NC(=O)Cc1c(Cl)cccc1Cl		-5.57% [at 35.3 µM] (inactive)
CC1=C(C=O)C(C)(C)CC=C1		0.76% (inactive)
Cc1occc(=O)c1OC(=O)C(C)C		5.49% (inactive)
CCN1CCCC1CNC(=O)c1cc(S(=O)(=O)CC)c(N)cc1OC (stereo not given)		-6.83% [at 35.3 µM] (inactive)
Clc1ccc2c(c1)C(N1CCNCC1)=Nc1ccccc1O2	inactive	

Experiment: qHTS assay to identify small molecule agonists of the TGF-beta/Smad signaling pathway - cell viability counter screen (AID 1346829); further: top concentration of the series differs between compounds; nearly all actives have a fitted effect of over 45% in size
Details: SBE-bla HEK293T viability, CellTiter-Glo luminescence, 5 h; series mostly up to 76.8 µM; activity change, negative = cytotoxicity: at the top concentration
Summary of the method: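 HEK 293T SBE-bla line, 5 hr compound exposure at 37 C, multiplexed CellTiter-Glo viability read by luminescence.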

SMILES	Potency	activity change, negative = cytotoxicity
CC(=O)C1=C(C)[C@@H]2C[C@@]3(C1)[C@H](C)CC[C@H]3C2(C)C	inactive	
O=C(O)CP(=O)(O)O		6.35% [at 35.3 µM] (inactive)
COC(=O)/C=C/c1ccccc1	inactive	
CC(C)(O)CCC(C)(C)O		-11.7% (inactive)
COC(=O)c1cccc(C(=O)OC)c1	inactive	
CCCCN(CCO)CCCC		-11.7% (inactive)
O=C1NCC2(CCN(CCc3ccccc3)CC2)O1		-10.4% [at 35.3 µM] (inactive)
CC(=O)Nc1ccc(C(=O)CCl)cc1	inactive	
O=C(O)CCc1ccccc1		-1.04% (inactive)
CC(C)(C)c1cc(C(C)(C)C)c(O)c(C(C)(C)C)c1	inactive	
C1COC(NC(C2CC2)C2CC2)=N1		9.91% [at 35.3 µM] (inactive)
CCCNC(C)C(=O)Nc1ccccc1C (stereo not given)		-1.83% [at 35.3 µM] (inactive)
Cc1ccnc2c1NC(=O)c1cccnc1N2C1CC1	inactive	
Cc1scc2c1N(C(=O)CN1CCN(C)CC1)c1ccccc1NC2=O		-6.86% [at 35.3 µM] (inactive)
NNCCc1ccccc1	inactive	
Nc1ccc(O)cc1	inactive	
CCC(C)(Oc1ccc(C2(c3ccc(OC(C)(CC)C(=O)O)cc3)CCCCC2)cc1)C(=O)O (stereo not given)		-2.74% [at 35.3 µM] (inactive)
C=CC(=O)OCCCCCCOC(=O)C=C	inactive	
COc1nc(C)nc(Cl)c1NC1=NCCN1		13.8% [at 35.3 µM] (inactive)

SMILES	Potency	activity change, negative = cytotoxicity
CC(C)(C)c1ccccc1		16.7% (inactive)
CCCCOCCOC(=O)c1ccccc1C(=O)OCCOCCCC	inactive	
Cc1cc(C(C)(C)C)c(O)c(C(C)(C)C)c1	inactive	
CCCCC/C=C/CC1CC(=O)OC1=O (stereo not given)		-1.22% (inactive)
NC(Cc1ccc(Cl)cc1)C(=O)O (stereo not given)		-10.5% [at 0.29 µM] (inactive)
Nc1nc2ccccc2[nH]1	inactive	
CCC(CO)(CO)COCC(CC)(CO)CO		1.19% (inactive)
CCOc1ccccc1C(N)=O	inactive	
Cc1cccc2n[nH]nc12	inactive	
CCCC(=O)c1ccccc1		8.47% (inactive)
CC[C@@H](N)CO		2.67% (inactive)
c1ccc2c(c1)CCCC2C1=NCCN1 (stereo not given)		7.48% [at 35.3 µM] (inactive)
CC(=O)OCC1=C(C(=O)O)N2C(=O)[C@@H](NC(=O)Cc3cccs3)[C@H]2SC1		8.43% [at 35.3 µM] (inactive)
NC(N)=NC(=O)Cc1c(Cl)cccc1Cl		2.54% [at 35.3 µM] (inactive)
CC1=C(C=O)C(C)(C)CC=C1		3.84% (inactive)
Cc1occc(=O)c1OC(=O)C(C)C		-1.44% (inactive)
CCN1CCCC1CNC(=O)c1cc(S(=O)(=O)CC)c(N)cc1OC (stereo not given)		-13.3% [at 35.3 µM] (inactive)
Clc1ccc2c(c1)C(N1CCNCC1)=Nc1ccccc1O2	inactive	

Experiment: qHTS assay to identify small molecule agonists of the TGF-beta/Smad signaling pathway (AID 1346859; active means well fitted activation curve with a large enough effect in the signal ratio in the repeat runs, not every such curve was filed as active; the % refers to the signal ratio)
Details: SBE-bla HEK293T, TGF-beta/Smad beta-lactamase reporter, 5 h; series mostly up to 76.8 µM; activation: at the top concentration
Summary of the method: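 Read-out: fluorescence at 460 and 530 nm (405 nm excitation) after a 2 hr room-temperature incubation with beta-lactamase FRET substrate. SBE-bla HEK 293T cells had been treated with test compounds for 5 hr at 37 C.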

SMILES	outcome	activation
CC(=O)C1=C(C)[C@@H]2C[C@@]3(C1)[C@H](C)CC[C@H]3C2(C)C	inactive	
COC(=O)/C=C/c1ccccc1	inactive	
CC(C)(O)CCC(C)(C)O		0.165% (inactive)
COC(=O)c1cccc(C(=O)OC)c1	inactive	
CCCCN(CCO)CCCC		-0.775% (inactive)
O=C1NCC2(CCN(CCc3ccccc3)CC2)O1		0.335% [at 35.3 µM] (inactive)
CC(=O)Nc1ccc(C(=O)CCl)cc1	inactive	
O=C(O)CCc1ccccc1		0.226% (inactive)
CC(C)(C)c1cc(C(C)(C)C)c(O)c(C(C)(C)C)c1	inactive	
C1COC(NC(C2CC2)C2CC2)=N1		1.65% [at 35.3 µM] (inactive)
CCCNC(C)C(=O)Nc1ccccc1C (stereo not given)		2.12% [at 35.3 µM] (inactive)
Cc1ccnc2c1NC(=O)c1cccnc1N2C1CC1	inactive	
Cc1scc2c1N(C(=O)CN1CCN(C)CC1)c1ccccc1NC2=O		-0.14% [at 35.3 µM] (inactive)
NNCCc1ccccc1	inactive	
Nc1ccc(O)cc1		3.98% [at 35.3 µM] (inactive)
CCC(C)(Oc1ccc(C2(c3ccc(OC(C)(CC)C(=O)O)cc3)CCCCC2)cc1)C(=O)O (stereo not given)		1.36% [at 35.3 µM] (inactive)
C=CC(=O)OCCCCCCOC(=O)C=C	inactive	
COc1nc(C)nc(Cl)c1NC1=NCCN1		4.05% [at 35.3 µM] (inactive)

SMILES	outcome	activation
CC(C)(C)c1ccccc1		2.04% (inactive)
CCCCOCCOC(=O)c1ccccc1C(=O)OCCOCCCC	inactive	
Cc1cc(C(C)(C)C)c(O)c(C(C)(C)C)c1	inactive	
CCCCC/C=C/CC1CC(=O)OC1=O (stereo not given)		-0.267% (inactive)
NC(Cc1ccc(Cl)cc1)C(=O)O (stereo not given)		0.242% [at 0.29 µM] (inactive)
Nc1nc2ccccc2[nH]1	inactive	
CCC(CO)(CO)COCC(CC)(CO)CO		1.05% (inactive)
CCOc1ccccc1C(N)=O	inactive	
Cc1cccc2n[nH]nc12	inactive	
CCCC(=O)c1ccccc1		2.24% (inactive)
CC[C@@H](N)CO		3.77% (inactive)
c1ccc2c(c1)CCCC2C1=NCCN1 (stereo not given)		3.13% [at 35.3 µM] (inactive)
CC(=O)OCC1=C(C(=O)O)N2C(=O)[C@@H](NC(=O)Cc3cccs3)[C@H]2SC1		1.17% [at 35.3 µM] (inactive)
NC(N)=NC(=O)Cc1c(Cl)cccc1Cl		2.82% [at 35.3 µM] (inactive)
CC1=C(C=O)C(C)(C)CC=C1		5.92% (inactive)
Cc1occc(=O)c1OC(=O)C(C)C		0.768% (inactive)
CCN1CCCC1CNC(=O)c1cc(S(=O)(=O)CC)c(N)cc1OC (stereo not given)		1.89% [at 35.3 µM] (inactive)
Clc1ccc2c(c1)C(N1CCNCC1)=Nc1ccccc1O2	inactive	
